Test results from PubChem BioAssay AID651820 (National Center for Advancing Translational Sciences (NCATS), 2012).
About 12,000 (3.5%) of roughly 340,000 compounds were called active. About 18% were inconclusive and are not listed. The entries come from a sample that favours actives as a whole. Entries that show only a call come without a potency. A number with no mark means an inactive call. The call rests on the fitted dose curve; in most records, active means well fitted inhibition curve with a large enough effect; inconclusive means small, poorly fitted or top-dose-only effect, or another doubt; inactive means no such curve, though single readings can be large or run the other way.

assay: qHTS Assay for Inhibitors of Hepatitis C Virus (HCV); conditions: Huh7.5.1 HCVcc-Cre infection, luciferase reporter, 44 h; series mostly up to 41.8 µM
Outline: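 A cell-based infection assay in which seeded cells (1,000 per well) receive test compound after 4 h, are inoculated with HCVcc-Cre at approximately 0.5 moi, and are incubated 44 h before luminescence detection.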
Potency means the concentration at half of the fitted maximal effect.

| Structure (SMILES) | Potency | activity change, negative = inhibition |
| --- | --- | --- |
| O=C(Nc1ccc(F)cc1)C(=O)c1cn(CC(=O)N2CCOCC2)c2ccccc12 | inactive | – |
| CCOc1cccc(/C=C/c2ccc3ccccc3n2)c1OC(C)=O | 11.2 µM (active) | – |
| COc1ccc(S(=O)(=O)NC(C)C)cc1C(=O)NC1CCCCC1 | inactive | – |
| CCCCN(C(=O)C1CCC1)c1c(N)n(Cc2ccccc2)c(=O)[nH]c1=O | inactive | – |
| O=C(COC(=O)c1cccc(Cl)c1)NC1CCCCCCC1 | inactive | – |
| Cc1cccn2c(=O)c3cc(C(=O)NCC4CCCO4)c(=N)n(Cc4ccc(F)cc4)c3nc12 (stereo unspecified) | 5.62 µM (active) | – |
| Cc1cccc[n+]1CC(=O)c1ccccc1 | inactive | – |
| O=C1[C@@H](c2ccccc2)[C@@H](c2ccccc2)N1c1cccnc1 | 5.01 µM (active) | – |
| Cn1c2ccccc2c(=O)c2c(=O)n(Cc3ccco3)c(COc3ccccc3)nc21 | inactive | – |
| C[C@]12c3[nH]c4ccc(Cl)cc4c3CCN1C(=O)[C@@H](CC(=O)NCCCn1ccnc1)C[C@@H]2C(=O)N1CCOCC1 | inactive | – |
| CC(C)CCn1c(=O)c2c(nc3n2CCCN3Cc2ccccc2)n(C)c1=O | 11.2 µM (active) | – |
| COc1cc(OC)cc(-c2c(-c3ccc(F)cc3)c3cc(-c4ccc5cc[nH]c5c4)ccc3n2C)c1 | 10 µM (active) | – |
| O=C1NCC(c2ccccc2)(c2ccccc2)C(=O)N1 | inactive | – |
| COc1ccc(C(=O)C[n+]2ccc(N)c(C)c2C)cc1 | 2.24 µM (active) | – |
| N#Cc1ccc(C2=CC(=O)C[C@H](c3ccc(Cl)cc3)C2)cc1 | inactive | – |
| CCOc1ccc(C(O)Cc2nc3ccccc3n2C)cc1 (stereo unspecified) | inactive | – |
| COc1ccc(C(=O)Nc2cccc(/C=C(/CCC(=O)O)c3nc4ccccc4s3)c2)cc1 | inactive | – |
| CC(C)CN(C(=O)COC(=O)c1ccc(Cl)c(N)c1)c1c(N)n(Cc2ccccc2)c(=O)[nH]c1=O | inactive | – |
| CCC(O)CNc1nc(-n2nc(C)cc2C)nc2sc3c(c12)CC(C)(C)OC3 (stereo unspecified) | inactive | – |
| O=C(COC(=O)c1cc(S(=O)(=O)N2CCOCC2)ccc1Cl)NCCc1ccccc1 | inactive | – |
| CCCN(CC(=O)Nc1ccccc1C)C(=O)c1ccc2[nH]c3c(c2c1)CC(C)CC3 (stereo unspecified) | inactive | – |
| O=S1(=O)CCOC[C@H](Cc2ccccc2)N1Cc1ccccc1Br | inactive | – |
| O=C(CC1SC(N2CCCC2)=NC1=O)Nc1ccc(C(=O)NCCc2ccc(F)cc2)cc1 (stereo unspecified) | inactive | – |
| CCOC(=O)N1CCN(CC(=O)c2c(C)[nH]c3ccccc23)CC1 | inactive | – |
| CCCN(CC(=O)Nc1ccccc1OC)C(=O)CCC(=O)c1ccc(F)cc1 | inactive | – |
| CC(=O)Nc1ccc(NC(=O)CSC2=NS(=O)(=O)c3ccccc3N2)cc1 | inactive | – |

| Structure (SMILES) | Potency | activity change, negative = inhibition |
| --- | --- | --- |
| COCCNc1nc(-n2nc(C)cc2C)nc2sc3c(c12)CCCC3 | 10 µM (active) | – |
| CN(C(=O)c1cccc(NC(=O)Cc2ccc(NC(=O)C3CCCN(C(=O)C4CCCC4)C3)cc2)c1)C1CCC1 (stereo unspecified) | – | -26.3% [at 8.37 µM] |
| Cc1ccc(S(=O)(=O)N2CCCC(C(=O)N3CCN(C)CC3)C2)cc1 (stereo unspecified) | inactive | – |
| COc1ccccc1C(=O)OCC(=O)Nc1cccc(S(=O)(=O)NC2=NCCCCC2)c1 | inactive | – |
| CCSc1nsc(NC(=O)Nc2cccc(C(C)=O)c2)n1 | 11.2 µM (active) | – |
| O=C1CCCN2N=C(SCC(=O)Nc3ccc(Br)cc3)SC2=N1 | inactive | – |
| COc1ccccc1Oc1nc(-c2cccnc2)nc2ccccc12 | inactive | – |
| CCCS(=O)(=O)N1CCCC(C(=O)N2CCN(c3ccccc3)CC2)C1 (stereo unspecified) | inactive | – |
| c1ccc(-c2nc(NCc3ccco3)c3ccccc3n2)cc1 | 10 µM (active) | – |
| CCOC(=O)c1nc(Nc2ccc(C(=O)OC)cc2)c2ccccc2n1 | inactive | – |
| CSc1nsc(NC(=O)Nc2ccccc2)n1 | inactive | – |
| CCCCn1c(=S)[nH]c2ccccc2c1=O | inactive | – |
| O=C(/C=C/c1ccc(F)cc1)Nc1cccc(S(=O)(=O)Nc2cccc(C(F)(F)F)c2)c1 | inactive | – |
| COc1ccc(OC)c(-c2csc(NC(=O)COC(=O)C3CC3)n2)c1 | 10 µM (active) | – |
| Cc1ccc(C(=O)O)c(NC=O)c1OCc1ccccc1 | inactive | – |
| COc1ccc(-n2c(C)cc(C(=O)CSc3nnc(-c4cccs4)o3)c2C)cc1 | 11.2 µM (active) | – |
| CC(C)CCNc1nc(N2CCCC2)c2c(c1C#N)CCN(C)C2 | 12.6 µM (active) | – |
| CNC(=O)C1CC(=O)N(c2ccc(OCC(=O)Nc3ccccc3C)cc2)C1 (stereo unspecified) | inactive | – |
| C/C(=N\Nc1ccc(Cl)nn1)c1ccccc1O | 0.501 µM (active) | – |
| COc1ccccc1N1CCN(C(=O)C2Cc3ccccc3CN2C(=O)c2ccco2)CC1 (stereo unspecified) | inactive | – |
| COc1ccc(NC(=O)CNc2cc(S(=O)(=O)N3CCOCC3)ccc2N2CCOCC2)c(OC)c1 | inactive | – |
| Cc1ccc(OCCOCCOc2ccc(Br)cc2/C=N\NC(=O)c2ccncc2)cc1 | inactive | – |
| O=C(Cc1ccc(Cl)cc1)c1ccccc1 | inactive | – |
| CC(OC(=O)c1ccc(S(=O)(=O)N2CCOCC2)cc1)c1ccccc1 (stereo unspecified) | inactive | – |
| Cc1ccc(C)c(NC(=S)NNC(=S)Nc2ccc(C(C)C)cc2)c1 | 5.62 µM (active) | – |
| CCN(CC)c1ccc(/C=N/NC(=O)c2cnccn2)c(O)c1 | 3.55 µM (active) | – |

| Structure (SMILES) | Potency | activity change, negative = inhibition |
| --- | --- | --- |
| Clc1ccc(CSc2nnc(/C=C/c3ccccc3)o2)c(Cl)c1 | inactive | – |
| COc1cc(OC)cc(C(=O)Nc2ccc(S(=O)(=O)Nc3cc(C)on3)cc2)c1 | inactive | – |
| CC1CC2=C(CC1/C=N/NC(N)=S)C(C)(C)CCC2 (stereo unspecified) | 6.31 µM (active) | – |
| CCOc1ncccc1C(=O)Nc1ccc(S(=O)(=O)Nc2nc(C)cc(C)n2)cc1 | inactive | – |
| O=C(COC(=O)c1ccc(F)c(S(=O)(=O)N2CCOCC2)c1)NCc1ccc2c(c1)OCO2 | inactive | – |
| Cc1ccc(S(=O)(=O)N2CCN(Cc3cccc(C)c3O)CC2)cc1 | inactive | – |
| COc1ccc(CNc2ncnc3ccccc23)cc1 | 3.16 µM (active) | – |
| COc1ccc2c(c1)C(=O)Nc1cc(Cl)ccc1N2 | inactive | – |
| CCOc1ccc(S(=O)(=O)NCCC(=O)NCC2CCCO2)cc1 (stereo unspecified) | inactive | – |
| CC(NC(=O)c1cccc(S(=O)(=O)N2CCc3ccccc3C2)c1)c1ccco1 (stereo unspecified) | inactive | – |
| Cc1ccc(NC(=O)CN(C)C(=O)Cn2nnc(-c3ccccc3)n2)cc1 | inactive | – |
| CSc1ccccc1NC(=O)COC(=O)CCCOc1ccc(C)cc1 | inactive | – |
| CCC1CCCCN1CCCNC(=O)C1CCC(Cn2c(=O)[nH]c3ccccc3c2=O)CC1 (stereo unspecified) | inactive | – |
| Cc1ccc(S(=O)(=O)N2[C@@H](c3cccc4ccccc34)C(C(=O)O)=C[C@H]2C(C)(C)C)cc1 | inactive | – |
| CC(C)CC1(C)NC(=O)N(CC(=O)Nc2ccc3c(c2)OCCO3)C1=O (stereo unspecified) | inactive | – |
| CN(C)c1nc(N)nc(CSc2nnnn2-c2cccc3ccccc23)n1 | 3.16 µM (active) | – |
| Cc1cccc(OCC(=O)OCC(=O)Nc2ccc(Cl)cn2)c1 | inactive | – |
| Cc1nc(-c2ccc(F)cc2)c(CC(=O)Nc2cccc(S(=O)(=O)N3CCOCC3)c2)s1 | inactive | – |
| O=C(CCl)N(Cc1cccc([N+](=O)[O-])c1)c1cccc(Cl)c1 | 3.98 µM (active) | – |
| COC(=O)[C@]1(CC(C)C)N[C@H](c2ccc(SC3CCCCC3)cc2)[C@@H]2C(=O)N(C)C(=O)[C@@H]21 | inactive | – |
| Clc1ccc(Cn2ncc3c(NCc4cccnc4)ncnc32)cc1 | 11.2 µM (active) | – |
| O=C(COC(=O)c1c(Cl)cccc1Cl)Nc1cccc(S(=O)(=O)NC2=NCCCCC2)c1 | inactive | – |
| O=C(CNC(=O)c1ccc(F)cc1)c1ccccc1 | inactive | – |
| c1ccc(-c2nnc(N3CCOCC3)c3ccccc23)cc1 | inactive | – |
| CC1(C)Cc2cccc(OCC(=O)NCc3ccccc3)c2O1 | inactive | – |
| CSCc1cc(N2CCOCC2)nc(SCc2ccc(Cl)cc2Cl)n1 | inactive | – |

| Structure (SMILES) | Potency | activity change, negative = inhibition |
| --- | --- | --- |
| CCC(C)NCCOCCOc1ccc(Br)cc1C (stereo unspecified) | 11.2 µM (active) | – |
| Cc1ccc(C(=O)OCC(=O)N2CCCCCC2)cc1S(=O)(=O)N1CCOCC1 | inactive | – |
| O=C(NCCS(=O)(=O)N1CCN(c2ccccc2)CC1)c1ccco1 | – | 5.8% [at 8.37 µM] |
| Cc1sc2c(c1C)c(=O)n(-c1ccccc1)c(=O)n2CC(=O)NCC1CCCO1 (stereo unspecified) | inactive | – |
| COc1cc(CN2CCC(C(N)=O)CC2)ccc1OCc1ccccc1 | inactive | – |
| CC1CN(Cc2ccco2)C(=S)N(c2ccccc2)C1=O (stereo unspecified) | inactive | – |
| COc1ccc(NC(=O)/C(N=Nc2cccc(S(=O)(=O)Nc3ccc(SC(F)F)cc3)c2)=C(\C)O)cc1 | inactive | – |
| O=C(NCc1cccnc1)c1cc(S(=O)(=O)N2CCOCC2)c(Cl)cc1Cl | inactive | – |
| COc1cc(/C=C/C(=O)OCC(=O)NCCCc2ccccc2)ccc1O | inactive | – |
| Cc1nc2sc3c(c2c(=O)n1NC(=O)CCl)CCCC3 | inactive | – |
| COc1ccc(CCOC2OC(CO)C(OC(=O)/C=C/c3ccc(O)c(OC)c3)C(O[C@H]3O[C@@H](C)[C@H](O)[C@@H](O)[C@H]3O)C2O)cc1O (stereo partly specified) | inactive | – |
| O=C(Nn1c(-c2ccccc2)nc2ccccc2c1=O)c1ccc([N+](=O)[O-])cc1 | inactive | – |
| C#CC(C)(C)NC(=O)CSc1nc2c(c(=O)n(C)c(=O)n2C)n1CCCC | inactive | – |
| NC(=O)c1ncn([C@@H]2O[C@H](CN=C3NS(=O)(=O)c4ccccc43)[C@@H](O)[C@H]2O)n1 | inactive | – |
| COc1cc(C(=O)NCC(=O)NCCSc2ccc(Br)cc2)cc(OC)c1OC | inactive | – |
| CCOC(=O)c1c(C)[nH]c(C)c1S(=O)(=O)N(C)CC(=O)Nc1ccccc1C | inactive | – |
| COc1ccc(Br)cc1/C=N/Nc1ccc(S(=O)(=O)Nc2ccccc2C(=O)O)cc1[N+](=O)[O-] | inactive | – |
| c1ccc2c(c1)OC1OC2Oc2ccccc21 | inactive | – |
| Cc1ccc(-c2nn(-c3ccccc3)cc2C(=O)NC2CCC(O)CC2)cc1 (stereo unspecified) | inactive | – |
| COc1ccc(NS(=O)(=O)c2ccc(C(=O)Nc3c(C)n(C)n(-c4ccccc4)c3=O)cc2)cc1 | inactive | – |
| COC(=O)c1c(NC(=O)CCCC(=O)O)sc2c1CCCCC2 | inactive | – |
| CC(=O)Nc1ccc(NC(=O)CSc2ncnc3c2cnn3Cc2ccccc2)cc1 | inactive | – |
| COc1ccc(-c2cc(C(=O)Nc3ccccc3O)c3ccccc3n2)cc1 | inactive | – |
